PubChem BioAssay AID1345083 (National Center for Advancing Translational Sciences (NCATS), 2018)
Among all 94,000 compounds or so, about 6,200 (6.6%) were called active. Another 31% or so got no clear call; they are omitted. Shown is part of a subset that was picked to be rich in actives. Unmarked numbers belong to inactive results. Calls come from the whole dose curve; as a rule, active = well fitted inhibition curve with a large enough effect; inconclusive = small, poorly fitted or top-dose-only effect; inactive = flat fitted curve, though single readings scatter.

assay: Cytotoxic Profiling in HEK 293 Cell Line of Diverse Libraries Using Quantitative High-Throughput Screening; details: HEK 293 viability, ATP luminescence (CellTiter-Glo), 48-72 h; series mostly up to 115 µM; activity change, negative = cytotoxicity: at the top concentration; note: nearly all actives have a fitted effect of over 60% in size
In short: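 Viability of HEK 293 cells, plated at 250 cells/well, was judged by cellular ATP after compound treatment for 48 or 72 hr. Luminescence was imaged 10 min after CellTiter-Glo addition at room temperature.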
% is set by controls: 0 for no effect and ±100 for the full control effect; potency is the fitted concentration of half-maximal effect.

SMILES | activity change, negative = cytotoxicity | Potency | outcome
COc1cccc(NC(=O)c2c(OC)cc(=O)n3c2CCCC3)c1 | – | – | inactive
CNC(=O)c1cc[nH]c1C1CCCN(C(=O)c2noc(C)c2Cn2cccn2)C1 (stereo unspecified) | -12.4% | – | –
Cc1ccc([S+](=O)([O-])N2CCC3(CC2)CC(=O)N(c2ccccc2)c2ccccc2O3)cc1 | – | 25.1 µM (active) | –
COc1cccc(CN2CCN(C(=O)c3cnc4ccccn4c3=O)CC2=O)c1 | -6.66% | – | –
O=C(c1ccccn1)N1CCCC(c2nc(CCOCC3CCOCC3)no2)C1 (stereo unspecified) | – | – | inactive
CN(C)C(=O)C1CN(C(=O)c2ccccc2Cl)CC12CCOCC2 (stereo unspecified) | – | – | inactive
Cc1ccc(S(=O)(=O)N(C)Cc2ccccc2C(F)(F)F)cc1 | – | 70.8 µM (active) | –
CNC(=O)[C@@H]1CN(Cc2ccncc2)C[C@H]1COC | -14.9% | – | –
CNc1nc(N2CC[C@H](N3CCN(C)CC3)[C@H](CCC(=O)O)C2)ncc1F | 3.05% | – | –
COC(=O)COc1cccn2c(=O)c(-c3cc(C)n(-c4ccc(C)cc4C)n3)c(C)nc12 | -13.2% | – | –
Cc1nnc(-c2cc(-c3ccccc3)ccn2)n1CCc1ccccc1 | – | 89.1 µM (active) | –
Cn1cc(C#N)cc1-c1nc(COc2ccccc2)nn1CC(F)(F)F | -25% | – | –
COC(=O)C1=C(C)N=C2SC=C(CC(=O)NCc3ccco3)N2C1c1cccc(F)c1 (stereo unspecified) | – | – | inactive
Cc1cc(C)n(CC(=O)N2CCC3(CC2)NCCc2c3[nH]c3ccccc23)n1 | -4.91% | – | –
OCc1cccc(-c2cc(C3=CCOCC3)c3cncn3c2)c1 | -21.3% [at 172 µM] | – | –
CN1c2cc(C(=O)Nc3ccc(Cl)cc3)ccc2C(=O)N2CCCCCC21 (stereo unspecified) | – | 35.5 µM (active) | –
CS(=O)(=O)N1C[C@H]2CCN(C(=O)c3ccncc3F)C[C@H]21 | 2.85% | – | –
CCCS(=O)(=O)N1Cc2c(ncn2Cc2ccc(Cl)cc2)C[C@H]1C(=O)OC | – | – | inactive [at 172 µM]
Cn1cc(CN2CCOC[C@H](Oc3ccc(S(C)(=O)=O)cc3)C2)c2ccccc21 | – | 50.1 µM (active) | –
CCn1ccc(C(=O)NC2CCCN(c3cc(-c4ccc(F)cc4)[nH]n3)C2)n1 (stereo unspecified) | – | – | inactive
Cc1noc(C)c1[S+](=O)([O-])N1CCCC(C(=O)N2CCC(c3ccccc3)CC2)C1 (stereo unspecified) | – | 44.7 µM (active) | –
Cc1cccc(CC(=O)N2CCC(c3n[nH]c(=O)n3-c3ccccc3)CC2)c1 | 2.17% | – | –
CC(C)(C)c1csc(NC(=O)c2ccc3c(c2)OCCN(C2CCC2)C3)n1 | – | 50.1 µM (active) | –

SMILES | activity change, negative = cytotoxicity | Potency | outcome
O=C(C1CCCO1)N1CCC2(CC1)NCCc1c2[nH]c2ccccc12 (stereo unspecified) | -4.46% | – | –
O=C1CC(c2ccccc2)N(Cc2ccncc2)CCCN(C(=O)COc2ccccc2)CCN1 (stereo unspecified) | -3.56% | – | –
CN1CC(=O)N(c2cccnc2)Cc2c1ncnc2N1CCN(c2ccccn2)CC1 | – | – | inactive
CCOCCOC1CCN(C(=O)NCc2ccc(C)cc2)CC1 | -9.46% | – | –
Cn1cc(CN2CC[C@H](c3nnc(-c4cccnc4)o3)C2)c2ccccc21 | -16.6% [at 172 µM] | – | –
O=C(c1cccc(Cl)c1)N1CCC(C(=O)N2CCCC(c3nc4ccncc4[nH]3)C2)CC1 (stereo unspecified) | 1.44% | – | –
Cc1ccc(OCCC2CCN(C(=O)CCN3C(=O)NC(C)(C)C3=O)C2)cc1 (stereo unspecified) | -19.8% | – | –
COc1ccccc1-c1[nH]nc2ncc(C(=O)N3CCN(Cc4ccccc4)CC3)nc12 | – | 100 µM (active) | –
C[S+](=O)([O-])NC1CC2(CCN(Cc3ccc(O)cc3)CC2)c2ccccc21 (stereo unspecified) | -13.3% | – | –
O=C(O)CCc1cc2n(n1)CCCN(C(=O)CN1CCOC1=O)C2 | -3.14% | – | –
COc1ccc(CN2C=C(C(=O)OCc3nc(C)no3)C(C)=NS2(=O)=O)cc1 | -6.25% | – | –
N#Cc1ccc(C(=O)N2C[C@@H]3C[C@H](C2)c2ccc(-c4ccc(OC(F)(F)F)cc4)c(=O)n2C3)cc1 | -16.7% | – | –
O=C(Nc1ccc(Cl)cc1)N[C@H]1CO[C@H]2[C@@H]1OC[C@H]2O | – | – | inactive [at 172 µM]
Cc1cc(C(=O)NCC2Cn3cccc3C(=O)N2CC(C)C)n(C)n1 (stereo unspecified) | -0.276% | – | –
COCC1CCCCN1c1ccc(C(=O)NCCCc2ccccn2)cn1 (stereo unspecified) | -13.6% | – | –
O=C1CCN(C(=O)[C@@H](Cc2ccccc2)NS(=O)(=O)c2cccc3cccnc23)CCOCCN1 | 1.59% | – | –
COCC(=O)Nc1nc2c(s1)C[C@@H]1[C@](C)(CO)[C@H](O)CC[C@@]1(C)[C@@H]2CC(=O)NCCN1CCOCC1 | 1.71% | – | –
O=C1NCCCCCCN(S(=O)(=O)c2cccs2)[C@H]2CCCC[C@@H]12 | -15% | – | –
CCOc1ccc(NC(=O)N2CCC3(CC2)SCC(=O)N3Cc2ccco2)cc1 | -2.92% | – | –
Cc1nc(C)c(C(=O)N2CCC(Oc3ccccc3-c3nc(-c4ccccc4)no3)C2)s1 (stereo unspecified) | – | 28.2 µM (active) | –
COC[C@H]1CCCN1Cc1nc(C2(O)CCN(CC3CCCCC3)CC2)cs1 | -24.9% [at 172 µM] | – | –
O=C(c1ccc(F)cc1)N1CCN(C(=O)c2nc3cccnc3n(C3CCCC3)c2=O)CC1 | -11.6% | – | –
COc1ccc(OCc2nc(C)c(CCO)c(=O)n2CC(=O)NCc2ccc(F)cc2)cc1 | – | – | inactive
